# Where “and” joins values, the source holds several entries; their conditions need not be identical. Identical values can stand only once. Unmarked numbers belong to inactive results. Inconclusive results are not listed. Calls of active or inactive are those of the source. The call rests on the fitted dose curve.
# Molecular target: Acetylcholinesterase (Homo sapiens) (UniProt P22303)
# Experiment: Acetylcholinesterase (AChE) small molecule antagonists: colormetric cell-based qHTS assay (AID 1347395); further: nearly all actives have a fitted effect of over 30% in size
# Details: SH-SY5Y cells AChE activity, colorimetric (Ellman); series mostly up to 115 µM; activity, negative = inhibition: at the top concentration
# Procedure, shortened: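 SH-SY5Y cells attached overnight, exposed to compound 30 min at 37 C, then given DTNB/acetylthiocholine; after 90 min at 37 C, colorimetric thiocholine read gives cellular AChE activity.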
# On the % scale 0 is the no-effect control and ±100 the full control effect; potency means the concentration at half of the fitted maximal effect.
# Sequence of Acetylcholinesterase (Homo sapiens) (P22303 whole entry, looked up): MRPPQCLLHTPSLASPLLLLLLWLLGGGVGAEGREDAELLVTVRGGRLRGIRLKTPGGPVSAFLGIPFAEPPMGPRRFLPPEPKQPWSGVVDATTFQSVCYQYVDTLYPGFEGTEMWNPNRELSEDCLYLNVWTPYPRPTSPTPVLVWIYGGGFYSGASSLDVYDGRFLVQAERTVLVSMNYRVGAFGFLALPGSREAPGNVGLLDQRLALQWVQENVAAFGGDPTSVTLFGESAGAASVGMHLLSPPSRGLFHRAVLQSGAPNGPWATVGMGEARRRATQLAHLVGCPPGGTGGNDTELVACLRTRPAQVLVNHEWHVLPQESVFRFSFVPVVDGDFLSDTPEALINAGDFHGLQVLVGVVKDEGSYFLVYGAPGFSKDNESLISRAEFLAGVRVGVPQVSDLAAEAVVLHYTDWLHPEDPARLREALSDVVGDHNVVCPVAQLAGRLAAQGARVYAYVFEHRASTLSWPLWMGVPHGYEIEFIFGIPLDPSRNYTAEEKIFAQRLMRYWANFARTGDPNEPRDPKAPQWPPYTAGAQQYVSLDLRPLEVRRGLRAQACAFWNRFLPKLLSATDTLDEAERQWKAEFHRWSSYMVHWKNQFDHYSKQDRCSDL
SMILES,"activity, negative = inhibition",Potency
CCOC(=O)COc1cc(-c2nn(C)c(OC(F)F)c2Cl)c(F)cc1Cl,2%,
COP(=O)(OC)O/C(=C/Cl)c1cc(Cl)c(Cl)cc1Cl,,42.2 µM (active)
C=CC[C@]1(O)CC[C@H]2[C@@H]3CCC4=CC(=O)CCC4=C3C=C[C@@]21C,-2.49% [at 52.9 µM],
O=C(O)c1ccccc1C(=O)Nc1cccc2ccccc12,-12.1%,
CC1(C)CCC(Cc2ccc(Cl)cc2)C1(O)Cn1cncn1 (stereo not drawn),-4.38%,
CO[C@@H]1[C@H](OC(=O)NC(=O)CCl)CC[C@]2(CO2)[C@H]1[C@@]1(C)O[C@@H]1CC=C(C)C,2.96% [at 23.6 µM],
COC(=O)c1cncn1C(C)c1ccccc1 (stereo not drawn),1.97% [at 52.9 µM],
Cc1cc(=O)[nH]o1,-2.51%,
COC1=CC(=O)O[C@@H](CCc2ccccc2)C1,-1.28%,
Cn1cc[n+](C)c1 (tested in a mixture with another compound),-8.26%,
N#Cc1cc(I)c(O)c(I)c1,0.873%,

# Molecular target: Acetylcholinesterase (Homo sapiens) (UniProt P22303)
# Experiment: Acetylcholinesterase (AChE) small molecule antagonists: enzyme-based qHTS assay (AID 1347397); further: nearly all actives have a fitted effect of over 55% in size
# Details: Potency: AChE enzyme activity inhibition; series mostly up to 115 µM; activity change, negative = inhibition: at the top concentration
# Procedure, shortened: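 In this quantitative HTS, compounds from the Tox21 10K collection were preincubated 30 min at ambient temperature with recombinant human AChE dispensed at 50 mU/mL. Hydrolysis of acetylthiocholine was then followed for 10 min by DTNB colour development.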
SMILES,"activity change, negative = inhibition",Potency
C[C@]12CC[C@H]3[C@@H](CCC4=CC(=O)CC[C@@H]43)[C@@H]1CC[C@@H]2OC(=O)CCC1CCCCC1,-12.7% [at 53 µM],
CCCCNP(N)(N)=S,0.774%,
c1cc2ccc3cccc4ccc(c1)c2c34,4.95%,
C=CC(C)=O,0.0053%,
Clc1cc(C(Cl)(Cl)Cl)cnc1Cl,0.323%,
C/C=C/C=O,0.128%,
CC1(C)[C@H](C=C(Cl)Cl)[C@@H]1C(=O)O[C@@H](C#N)c1cccc(Oc2ccccc2)c1,-11.6%,
Cc1c(F)c(F)c(COC(=O)C2C(/C=C(\Cl)C(F)(F)F)C2(C)C)c(F)c1F (stereo not drawn),-7.4%,
Nc1nc(N)nc(N)n1,0.273%,
CCOS(C)(=O)=O,2.11%,
O=C(CBr)OCc1ccccc1,3.22%,
O=S(=O)(O)C(F)(F)C(F)(F)C(F)(F)C(F)(F)F,-3.04%,
Cc1ccc(N)cc1C,0.273%,
CC[C@H]1C[C@H]2[C@@H]3CCC4=CC(=O)CC[C@@H]4[C@H]3CC[C@]2(C)[C@H]1O,0.271% [at 53 µM],
O=Cc1ccc2c(c1)OCO2,-1.36%,
COC(=O)C(Br)CBr (stereo not drawn),-0.903%,
C=COC(C)=O,0.29%,
CC1C(=O)C[C@]2(C(C)C)C[C@H]12 (stereo partly drawn),-0.149%,

SMILES,"activity change, negative = inhibition",Potency
Brc1ccccc1,0.172%,
CO/N=C(/C(=O)OC)c1ccccc1COc1ccccc1C,-0.516%,
CC(C)(Cl)[N+](=O)[O-],0.136%,
CC(C)O.CC(C)O.OCCN(CCO)CCO.OCCN(CCO)CCO.[Ti],0.387%,
CCOP(=S)(OCC)Oc1nc(Cl)c(Cl)cc1Cl,,79.9 µM (active)
ClP(Cl)(Cl)(Cl)Cl,1.62%,
CC(=O)NC1CCSC1=O (stereo not drawn),-0.0025% [at 53 µM],
CCOC(=O)COc1cc(-c2nn(C)c(OC(F)F)c2Cl)c(F)cc1Cl,2.24%,
COP(=O)(OC)O/C(=C/Cl)c1cc(Cl)c(Cl)cc1Cl,-21.5%,
C=CC[C@]1(O)CC[C@H]2[C@@H]3CCC4=CC(=O)CCC4=C3C=C[C@@]21C,-0.272% [at 53 µM],
O=C(O)c1ccccc1C(=O)Nc1cccc2ccccc12,-8.58%,
CC1(C)CCC(Cc2ccc(Cl)cc2)C1(O)Cn1cncn1 (stereo not drawn),0.4%,
CO[C@@H]1[C@H](OC(=O)NC(=O)CCl)CC[C@]2(CO2)[C@H]1[C@@]1(C)O[C@@H]1CC=C(C)C,0.618% [at 23.6 µM],
COC(=O)c1cncn1C(C)c1ccccc1 (stereo not drawn),-0.111% [at 53 µM],
Cc1cc(=O)[nH]o1,-0.229%,
COC1=CC(=O)O[C@@H](CCc2ccccc2)C1,-1.22%,
Cn1cc[n+](C)c1 (tested in a mixture with another compound),0.273%,
N#Cc1cc(I)c(O)c(I)c1,0.387%,

# Molecular target: Acetylcholinesterase (Homo sapiens) (UniProt P22303)
# Experiment: Acetylcholinesterase (AChE) small molecule antagonists: fluorescence cell-based qHTS assay (AID 1347398); further: nearly all actives have a fitted effect of over 50% in size
# Details: SH-SY5Y cells; Potency: AChE activity; series mostly up to 115 µM; activity change, negative = inhibition: at the top concentration
# Procedure, shortened: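 Cells (SH-SY5Y) attached overnight, were dosed with compound or DMSO vehicle for 30 min at 37 C, and then incubated 40 min at room temperature with acetylthiocholine and Thiolite Green; green fluorescence indexed AChE activity.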
SMILES,"activity change, negative = inhibition",Potency
C[C@]12CC[C@H]3[C@@H](CCC4=CC(=O)CC[C@@H]43)[C@@H]1CC[C@@H]2OC(=O)CCC1CCCCC1,-12.4% [at 53.7 µM],
CCCCNP(N)(N)=S,0.0991%,
c1cc2ccc3cccc4ccc(c1)c2c34,-0.602%,
C=CC(C)=O,5.06%,
Clc1cc(C(Cl)(Cl)Cl)cnc1Cl,5.37%,
C/C=C/C=O,5.43%,
CC1(C)[C@H](C=C(Cl)Cl)[C@@H]1C(=O)O[C@@H](C#N)c1cccc(Oc2ccccc2)c1,0.702%,
Cc1c(F)c(F)c(COC(=O)C2C(/C=C(\Cl)C(F)(F)F)C2(C)C)c(F)c1F (stereo not drawn),-4.02%,
Nc1nc(N)nc(N)n1,0.985%,
CCOS(C)(=O)=O,-1.27%,
O=C(CBr)OCc1ccccc1,9.17%,
O=S(=O)(O)C(F)(F)C(F)(F)C(F)(F)C(F)(F)F,8.34%,
Cc1ccc(N)cc1C,-7.22%,
CC[C@H]1C[C@H]2[C@@H]3CCC4=CC(=O)CC[C@@H]4[C@H]3CC[C@]2(C)[C@H]1O,1.7% [at 53.7 µM],
O=Cc1ccc2c(c1)OCO2,-2.11%,
COC(=O)C(Br)CBr (stereo not drawn),7.86%,
C=COC(C)=O,0.577%,
CC1C(=O)C[C@]2(C(C)C)C[C@H]12 (stereo partly drawn),-0.127%,

SMILES,"activity change, negative = inhibition",Potency
Brc1ccccc1,2.04%,
CO/N=C(/C(=O)OC)c1ccccc1COc1ccccc1C,0.441%,
CC(C)(Cl)[N+](=O)[O-],-0.611%,
CC(C)O.CC(C)O.OCCN(CCO)CCO.OCCN(CCO)CCO.[Ti],-0.978%,
CCOP(=S)(OCC)Oc1nc(Cl)c(Cl)cc1Cl,,35.7 µM (active) and 35.6 µM (active)
ClP(Cl)(Cl)(Cl)Cl,-15.9%,
CC(=O)NC1CCSC1=O (stereo not drawn),3.34% [at 53.7 µM],
CCOC(=O)COc1cc(-c2nn(C)c(OC(F)F)c2Cl)c(F)cc1Cl,-1.61%,
COP(=O)(OC)O/C(=C/Cl)c1cc(Cl)c(Cl)cc1Cl,,37.6 µM (active)
C=CC[C@]1(O)CC[C@H]2[C@@H]3CCC4=CC(=O)CCC4=C3C=C[C@@]21C,,6.92 µM (active)
O=C(O)c1ccccc1C(=O)Nc1cccc2ccccc12,-7.44%,
CC1(C)CCC(Cc2ccc(Cl)cc2)C1(O)Cn1cncn1 (stereo not drawn),-5.99%,
CO[C@@H]1[C@H](OC(=O)NC(=O)CCl)CC[C@]2(CO2)[C@H]1[C@@]1(C)O[C@@H]1CC=C(C)C,-0.397% [at 23.8 µM],
COC(=O)c1cncn1C(C)c1ccccc1 (stereo not drawn),2.78% [at 53.7 µM],
Cc1cc(=O)[nH]o1,-3.3%,
COC1=CC(=O)O[C@@H](CCc2ccccc2)C1,-17.8%,
Cn1cc[n+](C)c1 (tested in a mixture with another compound),-2.67%,
N#Cc1cc(I)c(O)c(I)c1,-4.23%,

# From PubChem BioAssay (Tox21)
